Among the data in PubChem BioAssay are composite z-score values, retold here.

Focal adhesion kinase 1 (Homo sapiens), sequence (Q05397 whole entry, looked up): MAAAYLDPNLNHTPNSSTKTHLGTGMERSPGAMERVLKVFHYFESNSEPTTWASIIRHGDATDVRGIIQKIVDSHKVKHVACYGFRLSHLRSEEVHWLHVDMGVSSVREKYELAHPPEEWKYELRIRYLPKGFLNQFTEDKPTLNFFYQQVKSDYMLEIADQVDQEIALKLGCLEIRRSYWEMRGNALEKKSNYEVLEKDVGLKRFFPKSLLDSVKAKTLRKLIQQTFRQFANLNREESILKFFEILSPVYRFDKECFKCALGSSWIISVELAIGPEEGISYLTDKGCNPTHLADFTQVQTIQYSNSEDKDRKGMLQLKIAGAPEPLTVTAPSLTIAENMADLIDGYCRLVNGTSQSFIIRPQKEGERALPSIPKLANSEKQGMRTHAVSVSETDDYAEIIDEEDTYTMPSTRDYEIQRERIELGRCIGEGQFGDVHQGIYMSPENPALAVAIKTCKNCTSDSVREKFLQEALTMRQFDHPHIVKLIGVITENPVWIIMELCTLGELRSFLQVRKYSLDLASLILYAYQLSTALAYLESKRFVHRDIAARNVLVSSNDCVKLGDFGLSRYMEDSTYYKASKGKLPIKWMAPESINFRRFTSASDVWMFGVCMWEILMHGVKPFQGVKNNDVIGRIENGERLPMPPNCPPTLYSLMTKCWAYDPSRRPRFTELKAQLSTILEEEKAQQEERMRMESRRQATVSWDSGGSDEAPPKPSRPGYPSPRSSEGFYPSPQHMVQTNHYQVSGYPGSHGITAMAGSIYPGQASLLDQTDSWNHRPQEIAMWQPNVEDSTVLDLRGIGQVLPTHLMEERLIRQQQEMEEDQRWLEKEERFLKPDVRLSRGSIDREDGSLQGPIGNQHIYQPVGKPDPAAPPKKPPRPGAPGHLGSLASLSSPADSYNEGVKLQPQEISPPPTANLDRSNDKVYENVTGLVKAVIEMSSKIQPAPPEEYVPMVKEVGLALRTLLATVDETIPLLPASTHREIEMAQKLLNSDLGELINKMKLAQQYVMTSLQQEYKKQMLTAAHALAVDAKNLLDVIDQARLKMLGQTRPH

This assay addresses Focal adhesion kinase 1 (Homo sapiens) (UniProt Q05397). The assay can be described thus: PTK2 protein binding on printed compound slides – biochemical, small-molecule microarray, 635/667 nm fluorescence, BSA, DTT, primary screen (AID 1130).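 Note: composite of spot emission at 667 nm and signal to noise over triplicate slides.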 Particulars: 635 nm fluorescence, higher = more signal.
Consider `CCCC=C(CCC)[C@@H](NS(=O)(=O)c1ccc(-c2ccccc2)cc1)c1ccc(C(=O)OC)cc1`, for which the composite z-score is -0.15. Consider `COc1ccc([Si](C)(C)[C@@H]2[C@@H](CC(=O)N(CCO)Cc3ccccc3)O[C@]3(C(=O)N(Cc4cccc(N5CCC5=O)c4)c4ccccc43)[C@H]2C)cc1`, for which the composite z-score turned out to be 0.545.

Take `CCC1=C2CN(Cc3ccccc3Br)[C@@H]([C@@H](O)Cc3ccccc3)C2C=CCC1` (stereo not given in full): the composite z-score amounted to 0.172.

Turning to `CO[C@H]1COC(=O)[C@H](C)COC(=O)[C@H](Cc2ccccc2)NC(=O)CC=C[C@H]1C`, the composite z-score is 0.195. On to `Cc1ccc(S[C@]2(C(=O)NC3CC3)CC(=O)N(Cc3cc(C(F)(F)F)cc(C(F)(F)F)c3)[C@@H]2c2ccc(CO)cc2)cc1`, for which the composite z-score turned out to be 0.389. `CCCC[C@@H]1C[C@H]1[C@@H](NC(=O)c1cccs1)c1ccc(Cl)cc1` had a composite z-score of -0.393. For the compound `COC(=O)C(CC#Cc1ccc2c(c1)[C@]1(C(=O)N2)[C@H](C(=O)N2CCCCCCC2)[C@H]2C(=O)O[C@H](c3ccccc3)[C@H](c3ccccc3)N2[C@@H]1c1ccc(O)cc1)C(=O)OC`, the composite z-score was -0.222. `CC(C)N1CC=CC23O[C@@H]4/C=C\CCCOC(=O)C4[C@H]2C(=O)N(CCO)[C@@H]3C1=O` (stereo not given in full) came in with a composite z-score of 0.339.

For `O=C1O[C@H](c2ccccc2)[C@H](c2ccccc2)N2[C@H]1[C@@H](C(=O)NC[C@H](O)c1ccccc1)[C@]1(C(=O)Nc3ccc(C#CC4=CCCCC4)cc31)[C@H]2c1ccc(OCCO)cc1`, the composite z-score came out at 0.73. `Cc1ccc(S[C@]2(C(=O)NC(C)C)CC(=O)N(C3Cc4ccccc4C3)[C@@H]2c2ccc(CO)cc2)cc1` registered a composite z-score of 0.447.
